Spn DPM-DC inh – S. pneumoniae DPM-DC inhibitors, primary screen, biochemical, PK/LDH-coupled NADH fluorescence. diphosphomevalonate decarboxylase (Streptococcus pneumoniae D39). AID 556, 2006. 65,000 compounds, 0.49% hits. calls only at 10 µM. purified DPM-DC;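 active = the 320 compounds with the highest percent inhibition in the single-dose primary screen, excluding strongly autofluorescent ones, cut at about 32% in these data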;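 note: kinetic rate of NADH fluorescence loss reporting ADP formed by the decarboxylase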
PMK inhibit – S. pneumoniae PMK inhibitors, primary screen, biochemical, mevalonate pathway, pilot trial included; phosphomevalonate kinase (Streptococcus pneumoniae D39); purified PMK, PK/LDH-coupled NADH absorbance 340 nm; inhibition, % at 10 µM; 65,000 compounds, 0.49% hits;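 active = top-ranked compounds by inhibition in the single 10 µM screen, taking a fixed number of the strongest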
NADH coupling – inhibitors of PK/LDH coupling enzymes, profiling panel, artefact control, biochemical, MLSMR library. coupled PK/LDH NADH assays, four targets. IC50, µM (series often up to 10 µM). 65,000 compounds, 0.02% hits. AID 774, 2007;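 active = single-dose screening hits from any of four coupled enzyme assays that gave an IC50 when retested across doses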;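 note: the DPM-DC format reads NADH fluorescence rather than 340 nm absorbance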
A340 absorber – compound light absorbance at 340 nm, profiling panel, artefact control, biochemical, MLSMR library, data from PS, PMK, MK assays; compound absorbance at 340 nm, fold over control; fold change at 10 µM; 65,000 tested, under 10 active; AID 708, 2007;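 active = at 10 µM dose, initial 340 nm absorbance at least 2 fold that of control wells; inactive = change under 2 fold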;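 note: initial absorbance extrapolated from kinetic A340 decline of NADH oxidation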
Autofluor 339 – intrinsic fluorescence of library compounds, ex339/em460 – biochemical, MLSMR library, data from DPM-DC assay, artefact control, profiling panel; AID 709, 2007; 65,000 compounds, 5.5% hits; fluorescence fold increase at 10 µM; compound autofluorescence, ex339/em460 nm, NADH buffer; hits give high values; 1 = no-compound wells, NADH background;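 active = at 10 µM, mean starting fluorescence two-fold or more over control wells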;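 note: signal is the first read of a kinetic run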
Spn MK inh – S. pneumoniae MK inhibitors, primary screen, biochemical, PK/LDH-coupled NADH absorbance. inhibition, % at 10 µM. 65,000 compounds, 0.48% hits. mevalonate kinase [Streptococcus pneumoniae D39]. purified MK, PK/LDH-coupled NADH absorbance 340 nm;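 active = ranked among the strongest by inhibition in the single 10 µM screen, a fixed top-ranked set picked for dose follow-up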
Large screens that a line does not name were inactive. A selection: hits, their analogues and other compounds. The true share with any hit is near 6.8%.

O=C(Cc1ccccc1)N1CCCC(c2nc(-c3cccs3)no2)C1 (centres undefined)	none
Cc1cc2c(cc1C)NC(c1c(C)n(C)n(-c3ccccc3)c1=O)C1=C(CC(C)(C)CC1=O)N2 (centres undefined)	Autofluor 339 2.6
Cc1noc(C)c1COC(=O)CCCc1nc2ccccc2s1	none
CCOC(=O)c1c(C)noc1CP(=O)(c1ccccc1)c1ccccc1	none
Cc1cc(-c2ccccc2)nc(N2CCC(C(=O)NC(C)C)CC2)n1	Spn DPM-DC inh active, Autofluor 339 3.3
COCCn1c(=O)c2c(nc3n2CCN3c2ccc(C)cc2)n(C)c1=O	none
CCOC(=O)CS(=O)(=O)c1nc(-c2ccccc2)cc(C(F)(F)F)n1	none
COc1cc2c(cc1OC)/C(=C/C(=O)N1CCOCC1)NC(C)(C)C2	Spn DPM-DC inh active, Autofluor 339 2.47
CNc1oc(-c2cccs2)nc1C#N	Autofluor 339 2.4 (not shown: Spn DPM-DC inh)
CCOC(=O)c1[nH]c(COC(=O)C2CC(=O)N(Cc3ccccc3)C2)c(C(=O)OCC)c1C (centres undefined)	none
Cn1cc(-c2nc3ccccc3[nH]2)c2ccccc21	Autofluor 339 2.1 (not shown: Spn DPM-DC inh)
CCCC(=O)N1CCN(c2nc(CC(C)C)c3c(c2C#N)CCC3)CC1	Autofluor 339 2.2 (not shown: Spn DPM-DC inh)
N#Cc1c(-c2cccs2)cc(-c2ccccn2)nc1N	Autofluor 339 3.8 (not shown: Spn DPM-DC inh)
CC1(C(=O)N(c2ccccc2)C(C(=O)NC2CCCC2)c2ccccn2)CC(=O)N=C2C=CC=CN21 (centres undefined)	Autofluor 339 4.67 (not shown: Spn DPM-DC inh)
COC(=O)C1(C)NC(=O)c2ccccc2N1 (centres undefined)	Autofluor 339 2.08 (not shown: Spn DPM-DC inh)
CCOc1cc(-c2nc3ccccn3c2NCC2CCCO2)ccc1O (centres undefined)	Autofluor 339 3 (not shown: Spn DPM-DC inh)
O=C(O)Cn1c(-c2ccccc2)nc2ccccc21	none
Cc1[nH]n2c(=O)c3c(nc2c1-c1ccccc1)CCCC3	none
Cc1c(OCc2ccc(C(=O)O)o2)ccc2c3c(c(=O)oc12)CCC3	Autofluor 339 2.1 (not shown: Spn DPM-DC inh)
CCc1ccc2[nH]c(=O)c(CN(CCN(CC)CC)C(=O)NC3CCCCC3)cc2c1	none
COc1ccccc1N(CC(=O)Nc1cc(C)on1)S(=O)(=O)c1cccs1	none
COc1ccc2[nH]cc(C3N4CC5(C)CN3CC(C)(C4)C5=O)c2c1 (centres undefined)	Spn MK inh 48
COc1ccc(-c2nnc(-c3cccs3)o2)cc1OC	Autofluor 339 2.5 (not shown: Spn DPM-DC inh)
CCn1nc(NC(=O)c2cccnc2)c2cc3ccccc3nc21	none
Oc1ccccc1/C=N/c1c(-c2ccco2)nc2ccccn12	Autofluor 339 3.65 (not shown: Spn DPM-DC inh)
CCOc1ccc(-c2nc(CSCC(=O)NCCN3CCOCC3)c(C)o2)cc1	none
OC(CNCCc1ccccc1)c1ccccc1 (centres undefined)	none
NC(=O)c1ccccc1NS(=O)(=O)Cc1ccccc1	Autofluor 339 2.1 (not shown: Spn DPM-DC inh)
CN(C)c1ccc(C(c2nnnn2C2CCCCC2)N2CCN(C(=O)c3ccco3)CC2)cc1 (centres undefined)	none
O=C(c1cc2c(=O)oc3ccccc3c2s1)N1CCN(c2ccccn2)CC1	none
CCCc1[nH]nc2c1C(c1ccc(OC)c(Cn3nnc4ccccc43)c1)C(C#N)=C(N)O2 (centres undefined)	Spn MK inh 51.0
O=C(NCc1n[nH]c(=S)n1-c1ccccc1)c1ccco1	Spn MK inh 41.0
COc1ccc(-n2c(SCCC#N)nnc2-c2cc(Cl)ccc2OC)cc1Cl	none
CCOC(=O)c1oc2c(CN3CCN(C)CC3)c(O)ccc2c(=O)c1-c1ccccc1OC	none
COC(=O)CSc1nc2nc(C)cc(C)n2n1	none
O=C(CSc1nnc(-c2ccccc2Br)o1)N1CCc2ccccc2C1	none
Cn1c2ccccc2c2c(C(=O)NCc3ccco3)cn(C3CCCCC3)c(=O)c21	Autofluor 339 2.11 (not shown: Spn DPM-DC inh)
CCN(CC)c1nc2ccccc2n2cnnc12	Spn DPM-DC inh active
CCCOc1ccc(-c2nc(C#N)c(N3CCN(CC)CC3)o2)cc1	Autofluor 339 3.4 (not shown: Spn DPM-DC inh)
CCCOC(=O)Cc1n[nH]c(=O)[nH]c1=O	Spn DPM-DC inh active
Cc1noc(/C=C/N(C)C)c1S(=O)(=O)N1CCc2ccccc21	none
N#Cc1c(-c2cccnc2)c2c([nH]c1=S)CCCC2	Spn DPM-DC inh active, Spn MK inh 80
Cc1cc2oc(=O)cc(CN3CCCCC3)c2cc1C(C)C	none

Screening results: PubChem, SRMLSC
